This is an account of results in PubChem BioAssay (Tox21).

SMILES strings stand for the structures. Results filed as inconclusive are left out. Entries that show only a call come without a potency. Active and inactive are the calls of the source. Calls follow the shape of the dose curve; as a rule, active = well fitted activation curve with a large enough effect in the repeat runs; inconclusive = weak or mixed curves; inactive = no such curve, though single readings can be large or run the other way.
Potency is read from the fitted curve at half-maximal effect.

The target of this test is Nuclear receptor subfamily 1 group I member 2 (Homo sapiens) (UniProt O75469). The experiment in a line: CYP3A4 induction through human pregnane X receptor (PXR) by small molecules, qHTS assay (AID 1346984). Also: nearly all actives have a fitted effect of over 40% in size. Conditions: DPX-2 HepG2 PXR, CYP3A4-luciferin luminescence, 24 h; series mostly up to 46.1 µM. The text has this:
National Center for Advancing Translational Sciences [NCATS]
NIH Chemical Genomics Center [NCGC]
U.S. Environmental Protection Agency [EPA]
National Institutes of Environmental Health Sciences [NIEHS]
National Toxicology Program [NTP]
The Pregnane X receptor (PXR), a ligand activated nuclear receptor plays a critical role in the regulation of genes involved in drug metabolism and transporters. Activation of PXR is responsible for unwanted adverse drug reactions. PXR binds xenobiotics and when compounds interact with PXR enhances the expression of CYP3A genes. Identifying the compounds with the potential for PXR activation and CYP3A4 induction can be of importance in improving the efficacy of drugs with less toxicity and avoiding drug-drug interactions.
DPX-2 (Puracyp, Inc.) cell lines, used for screening against human PXR activation has HepG2 cells co-transfected with a PXR response element and a luciferase construct containing CYP3A4 promoter. Increase in luciferase activity can be used to identify the compounds that cause the induction of CYP3A4.
DPX-2 cells were dispensed at 2,000 cells per well in 5uL of assay medium into white, solid-bottom 1536-well plates using a Multidrop Combi dispenser (Thermo Scientific). The assay plates were incubated at 37C for 5hr before transferring 23nL of test compounds dissolved in DMSO and positive control via Pintool station (Wako). The assay plates were incubated at 37C for 24hr. After 24hr compound treatment, 1uL of 3uM (final concentration) P450 substrate (P450-Glo CYP3A4 screening system with Luciferin-IPA, Promega) was added by a Flying Reagent Dispenser (FRD, Aurora Discovery). The assay plates were incubated for 3hr at 37C. Then 5ul One-Glo assay reagent (Promega) was added to each plate by an FRD and following 30 min incubation at room temperature, luciferase activity was quantified on a ViewLux plate reader (Perkin Elmer).
Take `CC1=CCC(C(C)(C)O)CC1` (stereo not given): the Potency entry was “inactive”.

For `Nc1ncn([C@@H]2O[C@H](CO)[C@@H](O)[C@H]2O)c(=O)n1`, the Potency entry is “inactive”.

As for `O=C1c2cccc(O)c2C(=O)c2c(O)cccc21`, the Potency result was “inactive”.

In the case of `Cc1c(C(N)=O)cc([N+](=O)[O-])cc1[N+](=O)[O-]`, the Potency result was “inactive”.

For `COc1ccc(OC)c(C(O)CNC(=O)CN)c1` (stereo not given), the Potency result is “inactive”.

For `O=CCCCC=O`, the Potency result is “inactive”.

Consider `COc1ccc(C(=O)CC(=O)c2ccc(C(C)(C)C)cc2)cc1`, for which the Potency result is “inactive”.

With `C[Si](C)(C)O[Si](C)(C)C`, the Potency entry is “inactive”.

Turning to `CC(C)Oc1ccc2c(=O)c(-c3ccccc3)coc2c1`, the Potency entry is “inactive”.

As to `C#C[C@]1(O)CC[C@H]2[C@@H]3CCC4=Cc5oncc5C[C@]4(C)[C@H]3CC[C@@]21C`, the Potency result is “inactive”.

As to `CC(C)(C)NC(=O)[C@H]1CC[C@H]2[C@@H]3CC[C@H]4NC(=O)C=C[C@]4(C)[C@H]3CC[C@]12C`, the Potency entry is “inactive”.

Regarding `Cc1cccc(N(C)C(=S)Oc2ccc3ccccc3c2)c1`, the Potency is 5.01 µM (active).

For `COc1cccc2c1C(=O)c1c(O)c3c(c(O)c1C2=O)C[C@@](O)(C(=O)CO)C[C@@H]3O[C@H]1C[C@H](N)[C@H](O)[C@H](C)O1`, the Potency entry is “inactive”.

Consider `CCCC(=O)O`, for which the Potency result is “inactive”.

Take `CCCCC(CC)COC(=O)c1ccc(N(C)C)cc1` (stereo not given): the Potency result was “inactive”.

Regarding `O=C(COc1ccc(Cl)cc1)N1CCN(Cc2ccc3c(c2)OCO3)CC1`, the Potency result is “inactive”.

As to `OC[C@H]1O[C@@H]2O[C@H]3[C@H](O)[C@@H](O)[C@@H](O[C@H]4[C@H](O)[C@@H](O)[C@@H](O[C@H]5[C@H](O)[C@@H](O)[C@@H](O[C@H]6[C@H](O)[C@@H](O)[C@@H](O[C@H]7[C@H](O)[C@@H](O)[C@@H](O[C@H]8[C@H](O)[C@@H](O)[C@@H](O[C@H]1[C@H](O)[C@H]2O)O[C@@H]8CO)O[C@@H]7CO)O[C@@H]6CO)O[C@@H]5CO)O[C@@H]4CO)O[C@@H]3CO`, the Potency entry is “inactive”.

Consider `CC(=O)Oc1ccccc1C(=O)Nc1ncc([N+](=O)[O-])s1`, for which the Potency result was “inactive”.

For the molecule `C[C@]12CC[C@H]3[C@@H](CCC4=CC(=O)CC[C@@]43C)[C@@H]1CC[C@@H]2C(=O)CO`, the Potency entry is “inactive”.

`CN1C(C(=O)Nc2ccccn2)=C(O)c2ccccc2S1(=O)=O`: the Potency result was “inactive”.

As to `CN(C)CCN(Cc1cccs1)c1ccccn1`, the Potency entry was “inactive”.

For `C#C[C@]1(O)CC[C@H]2[C@@H]3CCc4cc(OC)ccc4[C@H]3CC[C@@]21C`, the Potency result is “inactive”.

`O=S(=O)(O)c1ccc(O)cc1`: the Potency entry is “inactive”.

Turning to `Nc1ccc(S(=O)(=O)Nc2cnc3ccccc3n2)cc1`, the Potency result is “inactive”.

Turning to `C[C@]12CCC(=O)C=C1CC[C@@H]1[C@@H]2C(=O)C[C@@]2(C)[C@H]1CC[C@]2(O)C(=O)CO`, the Potency result is “inactive”.

Take `O=C(Nc1ccc(Cl)cc1)Nc1ccc(Cl)c(Cl)c1`: the Potency entry is “inactive”.

On to `Cc1[nH]c(=O)c(C#N)cc1-c1ccncc1`, for which the Potency entry was “inactive”.

Turning to `CC(=O)O[C@]1(C(C)=O)CC[C@H]2[C@@H]3C=C(Cl)C4=CC(=O)[C@@H]5C[C@@H]5[C@]4(C)[C@H]3CC[C@@]21C`, the Potency entry is “inactive”.

Take `C=C(C)C1CC=C(C)CC1` (stereo not given): the Potency result is “inactive”.

Regarding `Nc1ncnc2nc[nH]c12`, the Potency entry was “inactive”.
